Reference: paper PMC7862700, “An all-to-all approach to the identification of sequence-specific readers for epigenetic DNA modifications on cytosine”

Legend:
Assay in all cases: DAPPL (digital affinity profiling via proximity ligation, sequencing); 10 mM Tris-HCl pH 7.5, 50 mM NaCl, 1 mM DTT, 4% glycerol, room temperature, 30 min; GST-TFs on glutathione beads, 16-mer random dsDNA library, 0.1% formaldehyde crosslink after washing; high values mean tight binding
FLI1 = target: T1, FLI1 (Homo sapiens, UniProt Q01543 1-452); details: protein: recombinant; tags: N-terminal GST; dsDNA, one strand shown
T1 sequence: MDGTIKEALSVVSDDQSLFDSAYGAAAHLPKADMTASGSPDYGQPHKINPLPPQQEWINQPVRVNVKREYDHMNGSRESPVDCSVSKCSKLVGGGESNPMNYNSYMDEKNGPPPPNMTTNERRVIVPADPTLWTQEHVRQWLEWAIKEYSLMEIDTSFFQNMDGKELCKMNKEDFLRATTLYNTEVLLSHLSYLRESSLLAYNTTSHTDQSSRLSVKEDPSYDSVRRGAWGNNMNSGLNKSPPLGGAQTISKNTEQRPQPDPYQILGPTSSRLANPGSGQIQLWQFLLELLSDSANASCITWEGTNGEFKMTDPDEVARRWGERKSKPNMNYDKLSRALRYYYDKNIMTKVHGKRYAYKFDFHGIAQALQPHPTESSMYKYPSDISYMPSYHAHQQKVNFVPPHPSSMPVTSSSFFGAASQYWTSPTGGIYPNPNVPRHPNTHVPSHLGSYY
How it was run: (§1)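 Sequencing on an Illumina NextSeq500 followed washing, crosslinking with 0.1% formaldehyde, proximity ligation (BsaI/T4 ligase, 1 h, 37 °C) and PCR amplification of pools that had been incubated for 30 min at room temperature with 200 nmole of a random double-stranded 16-mer DNA library in Tris/NaCl/DTT/glycerol buffer. Each pool held DNA-barcoded human transcription factors, expressed in yeast as GST fusions and captured on glutathione beads, plus a tag-only sample. Binding signal is a hexamer's read frequency for a factor divided by its frequency in the tag-only sample.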

ELK1 = target: T2, ELK1 (Homo sapiens, UniProt P19419 1-428); details: protein: recombinant; tags: N-terminal GST; dsDNA, one strand shown
T2 sequence: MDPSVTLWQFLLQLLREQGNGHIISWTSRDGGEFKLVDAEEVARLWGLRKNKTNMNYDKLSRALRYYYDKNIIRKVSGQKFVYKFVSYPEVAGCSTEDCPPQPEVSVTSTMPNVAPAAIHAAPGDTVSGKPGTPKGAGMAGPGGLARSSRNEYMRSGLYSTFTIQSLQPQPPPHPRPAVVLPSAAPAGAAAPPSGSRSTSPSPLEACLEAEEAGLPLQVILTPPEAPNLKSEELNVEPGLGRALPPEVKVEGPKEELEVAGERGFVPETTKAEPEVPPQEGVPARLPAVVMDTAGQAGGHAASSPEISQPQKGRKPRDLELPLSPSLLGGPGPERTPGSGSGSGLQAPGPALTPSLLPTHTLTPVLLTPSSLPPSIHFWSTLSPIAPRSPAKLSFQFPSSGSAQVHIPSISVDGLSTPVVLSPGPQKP
How it was run: as §1

GABPA = target: T3, GABPA (Homo sapiens, UniProt Q06546 1-454); details: protein: recombinant; tags: N-terminal GST; dsDNA, one strand shown
T3 sequence: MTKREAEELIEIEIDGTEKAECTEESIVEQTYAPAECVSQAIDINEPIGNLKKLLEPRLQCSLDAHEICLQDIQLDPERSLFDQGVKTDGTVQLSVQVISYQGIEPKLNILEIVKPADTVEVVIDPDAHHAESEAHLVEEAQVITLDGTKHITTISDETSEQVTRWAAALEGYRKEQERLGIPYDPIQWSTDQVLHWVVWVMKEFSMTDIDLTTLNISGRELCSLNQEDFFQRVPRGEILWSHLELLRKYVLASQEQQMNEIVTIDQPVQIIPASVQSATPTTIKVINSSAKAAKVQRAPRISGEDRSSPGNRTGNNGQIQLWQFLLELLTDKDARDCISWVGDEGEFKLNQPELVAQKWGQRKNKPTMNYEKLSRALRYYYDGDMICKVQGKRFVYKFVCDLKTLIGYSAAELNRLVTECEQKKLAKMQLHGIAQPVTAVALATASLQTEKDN
How it was run: as §1

ERG = target: T4, ERG (Homo sapiens, UniProt P11308 1-479); details: protein: recombinant; tags: N-terminal GST; dsDNA, one strand shown
T4 sequence: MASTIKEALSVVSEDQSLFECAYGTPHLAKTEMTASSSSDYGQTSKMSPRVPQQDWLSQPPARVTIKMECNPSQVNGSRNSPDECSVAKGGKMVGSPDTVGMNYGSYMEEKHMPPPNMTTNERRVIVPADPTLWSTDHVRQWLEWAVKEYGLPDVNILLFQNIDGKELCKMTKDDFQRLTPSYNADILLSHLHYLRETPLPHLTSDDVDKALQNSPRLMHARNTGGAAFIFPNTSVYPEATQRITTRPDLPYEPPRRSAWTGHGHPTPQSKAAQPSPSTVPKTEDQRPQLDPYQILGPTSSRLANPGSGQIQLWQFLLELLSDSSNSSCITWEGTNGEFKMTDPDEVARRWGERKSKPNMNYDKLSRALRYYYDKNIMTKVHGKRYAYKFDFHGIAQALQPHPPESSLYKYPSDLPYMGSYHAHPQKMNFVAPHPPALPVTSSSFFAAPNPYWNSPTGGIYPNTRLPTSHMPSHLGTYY
How it was run: as §1

ELF1 = ELF1 (Homo sapiens, UniProt P32519 1-619); details: protein: recombinant; tags: N-terminal GST; dsDNA, one strand shown
How it was run: as §1

EHF = target: T5, EHF (Homo sapiens, UniProt Q9NZC4 1-300); details: protein: recombinant; tags: N-terminal GST; dsDNA, one strand shown
T5 sequence: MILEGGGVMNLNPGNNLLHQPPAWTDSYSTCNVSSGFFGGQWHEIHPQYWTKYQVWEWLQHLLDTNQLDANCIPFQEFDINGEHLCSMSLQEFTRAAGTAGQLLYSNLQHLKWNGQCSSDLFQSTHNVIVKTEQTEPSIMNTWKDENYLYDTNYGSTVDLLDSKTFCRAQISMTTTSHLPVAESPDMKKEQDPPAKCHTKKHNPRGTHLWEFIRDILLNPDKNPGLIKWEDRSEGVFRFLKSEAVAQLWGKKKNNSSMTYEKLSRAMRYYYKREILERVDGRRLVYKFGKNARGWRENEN
How it was run: as §1

SPI1 = SPI1 (Homo sapiens, UniProt P17947 1-270); details: protein: recombinant; tags: N-terminal GST; dsDNA, one strand shown
How it was run: as §1

SPIB = SPIB (Homo sapiens, UniProt Q01892 1-262); details: protein: recombinant; tags: N-terminal GST; dsDNA, one strand shown
How it was run: as §1

ELK3 = target: T6, ELK3 (Homo sapiens, UniProt P41970 1-407); details: protein: recombinant; tags: N-terminal GST; dsDNA, one strand shown
T6 sequence: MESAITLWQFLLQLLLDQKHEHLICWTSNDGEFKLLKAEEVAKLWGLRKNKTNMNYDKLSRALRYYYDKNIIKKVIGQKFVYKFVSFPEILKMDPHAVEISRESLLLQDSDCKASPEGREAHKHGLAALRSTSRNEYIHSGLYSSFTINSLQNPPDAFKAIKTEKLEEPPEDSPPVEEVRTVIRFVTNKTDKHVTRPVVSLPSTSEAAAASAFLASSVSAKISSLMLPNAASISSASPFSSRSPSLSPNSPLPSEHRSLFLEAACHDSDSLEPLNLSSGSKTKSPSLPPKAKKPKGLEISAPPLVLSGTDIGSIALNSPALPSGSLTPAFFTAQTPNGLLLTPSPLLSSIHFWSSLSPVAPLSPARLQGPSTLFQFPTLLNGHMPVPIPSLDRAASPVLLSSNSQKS
How it was run: as §1

FEV = target: T7, FEV (Homo sapiens, UniProt Q99581 1-238); details: protein: recombinant; tags: N-terminal GST; dsDNA, one strand shown
T7 sequence: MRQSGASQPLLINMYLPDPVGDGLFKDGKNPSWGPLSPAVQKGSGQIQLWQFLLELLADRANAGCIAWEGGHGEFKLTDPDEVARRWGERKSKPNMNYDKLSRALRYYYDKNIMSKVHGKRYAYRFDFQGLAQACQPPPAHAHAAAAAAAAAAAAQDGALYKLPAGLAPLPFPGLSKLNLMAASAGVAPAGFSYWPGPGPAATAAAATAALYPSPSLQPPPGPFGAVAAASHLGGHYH
How it was run: as §1

ETV5 = ETV5 (Homo sapiens, UniProt P41161 1-510); details: protein: recombinant; tags: N-terminal GST; dsDNA, one strand shown
How it was run: as §1

HSF1 = HSF1 (Homo sapiens, UniProt Q00613 1-529); details: protein: recombinant; tags: N-terminal GST; chain copies: 3; dsDNA, one strand shown
How it was run: as §1

SPIC = target: T8, SPIC (Homo sapiens, UniProt Q8N5J4 1-248); details: protein: recombinant; tags: N-terminal GST; dsDNA, one strand shown
T8 sequence: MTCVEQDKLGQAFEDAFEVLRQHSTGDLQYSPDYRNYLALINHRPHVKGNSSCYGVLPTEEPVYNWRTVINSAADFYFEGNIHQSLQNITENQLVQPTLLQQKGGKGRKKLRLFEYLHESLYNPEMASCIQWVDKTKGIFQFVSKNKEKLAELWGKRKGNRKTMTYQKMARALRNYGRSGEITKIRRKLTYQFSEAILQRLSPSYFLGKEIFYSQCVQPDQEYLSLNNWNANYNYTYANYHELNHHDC
How it was run: as §1

ELF4 = ELF4 (Homo sapiens, UniProt Q99607 1-663); details: protein: recombinant; tags: N-terminal GST; dsDNA, one strand shown
How it was run: as §1

ELK4 = target: T9, ELK4 (Homo sapiens, UniProt P28324-2 1-405); details: protein: recombinant; tags: N-terminal GST; dsDNA, one strand shown
T9 sequence: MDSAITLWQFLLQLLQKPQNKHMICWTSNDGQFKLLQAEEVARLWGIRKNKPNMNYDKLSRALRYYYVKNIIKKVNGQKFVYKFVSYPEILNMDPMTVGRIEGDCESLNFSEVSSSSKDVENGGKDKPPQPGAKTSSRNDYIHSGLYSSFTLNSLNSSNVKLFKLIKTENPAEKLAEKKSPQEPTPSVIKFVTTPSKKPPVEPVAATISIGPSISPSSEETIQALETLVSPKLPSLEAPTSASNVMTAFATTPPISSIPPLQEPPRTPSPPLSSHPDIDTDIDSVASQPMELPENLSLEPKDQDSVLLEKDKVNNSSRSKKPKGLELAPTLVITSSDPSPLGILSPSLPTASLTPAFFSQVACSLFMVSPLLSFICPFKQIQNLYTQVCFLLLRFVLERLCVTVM
How it was run: as §1

ETV2 = target: T10, ETV2 (Homo sapiens, UniProt O00321 1-342); details: protein: recombinant; tags: N-terminal GST; dsDNA, one strand shown
T10 sequence: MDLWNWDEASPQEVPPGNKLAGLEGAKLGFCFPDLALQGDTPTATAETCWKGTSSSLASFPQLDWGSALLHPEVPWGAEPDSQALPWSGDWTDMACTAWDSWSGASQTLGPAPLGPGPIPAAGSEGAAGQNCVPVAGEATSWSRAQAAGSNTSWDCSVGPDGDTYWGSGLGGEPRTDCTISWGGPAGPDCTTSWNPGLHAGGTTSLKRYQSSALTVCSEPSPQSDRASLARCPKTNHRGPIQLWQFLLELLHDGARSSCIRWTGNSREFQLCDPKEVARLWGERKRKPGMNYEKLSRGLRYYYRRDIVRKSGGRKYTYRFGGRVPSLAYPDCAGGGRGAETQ
How it was run: as §1

ELF3 = target: T11, ELF3 (Homo sapiens, UniProt P78545 1-371); details: protein: recombinant; tags: N-terminal GST; dsDNA, one strand shown
T11 sequence: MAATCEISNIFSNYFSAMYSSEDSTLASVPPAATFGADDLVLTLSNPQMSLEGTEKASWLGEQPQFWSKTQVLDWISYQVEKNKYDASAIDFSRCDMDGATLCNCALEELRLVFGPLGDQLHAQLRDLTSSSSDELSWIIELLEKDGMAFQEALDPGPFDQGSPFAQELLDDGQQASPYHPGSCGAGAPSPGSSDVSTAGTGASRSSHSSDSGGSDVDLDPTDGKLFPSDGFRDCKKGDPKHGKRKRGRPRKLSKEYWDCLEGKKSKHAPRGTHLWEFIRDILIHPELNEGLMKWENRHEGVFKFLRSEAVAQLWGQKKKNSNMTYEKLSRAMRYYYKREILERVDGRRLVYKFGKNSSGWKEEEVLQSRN
How it was run: as §1

CRX = CRX (Homo sapiens, UniProt O43186 1-299); details: protein: recombinant; tags: N-terminal GST; dsDNA, one strand shown
How it was run: as §1

ETV1 = ETV1 (Homo sapiens, UniProt P50549 1-477); details: protein: recombinant; tags: N-terminal GST; dsDNA, one strand shown
How it was run: as §1

ETV5, sequence (P41161 whole entry): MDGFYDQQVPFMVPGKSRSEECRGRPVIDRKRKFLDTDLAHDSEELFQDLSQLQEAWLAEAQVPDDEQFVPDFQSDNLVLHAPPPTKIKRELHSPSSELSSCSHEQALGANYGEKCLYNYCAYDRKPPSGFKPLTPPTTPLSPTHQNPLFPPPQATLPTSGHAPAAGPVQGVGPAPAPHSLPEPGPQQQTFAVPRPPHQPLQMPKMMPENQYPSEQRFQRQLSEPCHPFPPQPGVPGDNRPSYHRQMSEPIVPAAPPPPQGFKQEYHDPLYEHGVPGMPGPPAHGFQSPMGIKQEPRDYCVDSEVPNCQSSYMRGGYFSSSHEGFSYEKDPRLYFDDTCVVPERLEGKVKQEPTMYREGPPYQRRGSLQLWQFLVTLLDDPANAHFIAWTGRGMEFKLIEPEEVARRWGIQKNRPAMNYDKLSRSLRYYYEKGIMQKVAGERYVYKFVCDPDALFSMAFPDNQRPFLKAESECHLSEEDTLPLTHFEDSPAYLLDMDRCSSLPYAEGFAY
ELF1, sequence (P32519 whole entry): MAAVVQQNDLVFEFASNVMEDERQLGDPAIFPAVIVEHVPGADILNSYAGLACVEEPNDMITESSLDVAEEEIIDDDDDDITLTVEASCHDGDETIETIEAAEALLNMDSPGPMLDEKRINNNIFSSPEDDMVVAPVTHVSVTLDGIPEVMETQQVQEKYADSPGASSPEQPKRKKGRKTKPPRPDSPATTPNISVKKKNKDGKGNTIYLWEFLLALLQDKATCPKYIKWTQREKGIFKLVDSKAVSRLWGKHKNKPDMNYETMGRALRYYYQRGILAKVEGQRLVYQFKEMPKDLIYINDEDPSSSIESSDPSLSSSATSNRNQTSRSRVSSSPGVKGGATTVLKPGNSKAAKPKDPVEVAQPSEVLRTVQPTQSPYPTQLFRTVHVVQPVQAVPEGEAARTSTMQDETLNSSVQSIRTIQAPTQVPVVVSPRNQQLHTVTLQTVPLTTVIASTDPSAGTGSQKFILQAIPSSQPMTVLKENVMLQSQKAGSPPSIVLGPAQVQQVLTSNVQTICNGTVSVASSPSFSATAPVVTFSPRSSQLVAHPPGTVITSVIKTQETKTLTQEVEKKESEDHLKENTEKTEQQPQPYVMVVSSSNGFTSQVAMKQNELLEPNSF
HSF1, sequence (Q00613 whole entry): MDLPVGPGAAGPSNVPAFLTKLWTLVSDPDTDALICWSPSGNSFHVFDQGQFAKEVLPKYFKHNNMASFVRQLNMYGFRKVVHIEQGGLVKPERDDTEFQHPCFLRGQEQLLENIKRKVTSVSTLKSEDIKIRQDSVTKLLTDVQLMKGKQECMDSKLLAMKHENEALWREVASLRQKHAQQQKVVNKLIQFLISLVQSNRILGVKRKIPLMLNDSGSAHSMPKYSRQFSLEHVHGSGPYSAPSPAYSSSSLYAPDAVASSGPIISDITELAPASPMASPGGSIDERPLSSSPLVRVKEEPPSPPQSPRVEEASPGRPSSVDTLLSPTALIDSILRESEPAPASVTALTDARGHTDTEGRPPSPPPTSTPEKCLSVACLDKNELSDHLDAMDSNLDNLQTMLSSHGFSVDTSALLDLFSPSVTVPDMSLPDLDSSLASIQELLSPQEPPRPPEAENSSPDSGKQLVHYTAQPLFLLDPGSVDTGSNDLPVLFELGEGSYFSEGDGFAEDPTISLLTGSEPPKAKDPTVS
ETV1, sequence (P50549 whole entry): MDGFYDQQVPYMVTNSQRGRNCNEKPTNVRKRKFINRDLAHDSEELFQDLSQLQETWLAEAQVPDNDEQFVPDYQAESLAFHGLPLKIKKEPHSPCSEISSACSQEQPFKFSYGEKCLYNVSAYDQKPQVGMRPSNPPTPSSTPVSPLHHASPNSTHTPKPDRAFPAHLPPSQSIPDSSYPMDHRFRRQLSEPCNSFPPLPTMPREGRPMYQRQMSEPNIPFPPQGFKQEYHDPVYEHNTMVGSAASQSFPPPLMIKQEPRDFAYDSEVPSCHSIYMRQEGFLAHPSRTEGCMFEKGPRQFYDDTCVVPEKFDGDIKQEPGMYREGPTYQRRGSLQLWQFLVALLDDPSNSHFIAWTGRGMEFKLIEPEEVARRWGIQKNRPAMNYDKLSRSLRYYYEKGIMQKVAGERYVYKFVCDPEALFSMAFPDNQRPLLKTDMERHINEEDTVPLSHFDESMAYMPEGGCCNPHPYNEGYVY
ELF4, sequence (Q99607 whole entry): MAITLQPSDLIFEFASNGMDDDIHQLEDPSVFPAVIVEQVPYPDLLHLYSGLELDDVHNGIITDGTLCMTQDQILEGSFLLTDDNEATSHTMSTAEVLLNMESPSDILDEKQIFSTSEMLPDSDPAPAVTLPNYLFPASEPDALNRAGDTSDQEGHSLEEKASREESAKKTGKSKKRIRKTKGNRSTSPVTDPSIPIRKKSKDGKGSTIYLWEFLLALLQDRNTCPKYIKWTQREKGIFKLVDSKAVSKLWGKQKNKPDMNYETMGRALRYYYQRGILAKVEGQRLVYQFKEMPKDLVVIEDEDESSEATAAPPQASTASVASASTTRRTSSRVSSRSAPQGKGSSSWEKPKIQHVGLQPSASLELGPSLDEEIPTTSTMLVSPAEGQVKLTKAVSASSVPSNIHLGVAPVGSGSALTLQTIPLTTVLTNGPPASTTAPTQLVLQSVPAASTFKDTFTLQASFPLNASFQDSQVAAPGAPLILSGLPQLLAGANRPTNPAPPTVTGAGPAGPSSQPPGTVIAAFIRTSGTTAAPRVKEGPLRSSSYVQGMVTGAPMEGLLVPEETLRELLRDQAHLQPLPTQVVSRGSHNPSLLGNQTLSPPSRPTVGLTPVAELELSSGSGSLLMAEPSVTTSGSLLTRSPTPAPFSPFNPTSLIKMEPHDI
CRX, sequence (O43186 whole entry): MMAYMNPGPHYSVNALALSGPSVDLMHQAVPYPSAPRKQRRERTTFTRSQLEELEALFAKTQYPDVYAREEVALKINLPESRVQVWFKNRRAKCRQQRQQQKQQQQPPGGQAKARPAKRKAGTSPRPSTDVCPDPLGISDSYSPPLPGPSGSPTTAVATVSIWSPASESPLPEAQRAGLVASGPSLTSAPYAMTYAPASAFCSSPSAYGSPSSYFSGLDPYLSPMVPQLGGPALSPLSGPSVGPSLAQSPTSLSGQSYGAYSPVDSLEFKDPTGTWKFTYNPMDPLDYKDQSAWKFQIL
SPIB, sequence (Q01892 whole entry): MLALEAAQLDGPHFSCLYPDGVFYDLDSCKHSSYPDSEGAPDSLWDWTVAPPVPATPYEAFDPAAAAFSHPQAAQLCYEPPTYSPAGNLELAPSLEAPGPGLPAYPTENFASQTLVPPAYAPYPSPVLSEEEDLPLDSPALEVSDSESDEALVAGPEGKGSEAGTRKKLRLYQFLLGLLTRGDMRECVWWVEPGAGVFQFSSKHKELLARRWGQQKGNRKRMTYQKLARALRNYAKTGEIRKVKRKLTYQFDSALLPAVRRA

Q: With TAGTGG as the sequence, how does the binding signal (FLI1) read?
A: 1.18 fold enrichment (6-mer frequency, TF over GST control)

Q: And the binding signal (ELK1)?
A: 1.19 fold enrichment (6-mer frequency, TF over GST control)

Q: And the binding signal (GABPA)?
A: 1.25 fold enrichment (6-mer frequency, TF over GST control)

Q: And the binding signal (ERG)?
A: 1.07 fold enrichment (6-mer frequency, TF over GST control)

Q: And the binding signal (ELF1)?
A: 1.28 fold enrichment (6-mer frequency, TF over GST control)

Q: And the binding signal (EHF)?
A: 1.32 fold enrichment (6-mer frequency, TF over GST control)

Q: And the binding signal (SPI1)?
A: 1.19 fold enrichment (6-mer frequency, TF over GST control)

Q: And the binding signal (SPIB)?
A: 1.34 fold enrichment (6-mer frequency, TF over GST control)

Q: And the binding signal (ELK3)?
A: 1.4 fold enrichment (6-mer frequency, TF over GST control)

Q: What about the binding signal (FEV) of the same sequence?
A: 1.21 fold enrichment (6-mer frequency, TF over GST control)

Q: And the binding signal (ETV5)?
A: 1.11 fold enrichment (6-mer frequency, TF over GST control)

Q: What about the binding signal (HSF1) of the same sequence?
A: 1.33 fold enrichment (6-mer frequency, TF over GST control)

Q: What about the binding signal (SPIC) of the same sequence?
A: 1.24 fold enrichment (6-mer frequency, TF over GST control)

Q: And the binding signal (ELF4)?
A: 1.15 fold enrichment (6-mer frequency, TF over GST control)

Q: What about the binding signal (ELK4) of the same sequence?
A: 1.37 fold enrichment (6-mer frequency, TF over GST control)

Q: And the binding signal (ETV2)?
A: 1.15 fold enrichment (6-mer frequency, TF over GST control)

Q: And the binding signal (ELF3)?
A: 1.1 fold enrichment (6-mer frequency, TF over GST control)

Q: What about the binding signal (CRX) of the same sequence?
A: 1.52 fold enrichment (6-mer frequency, TF over GST control)

Q: What about the binding signal (ETV1) of the same sequence?
A: 1.14 fold enrichment (6-mer frequency, TF over GST control)
